# Data published in PubChem BioAssay (EPA / NIEHS).
# Inconclusive results are not listed. Active and inactive are the calls of the source. How the source made its calls, unless noted: active means hit-call score of the fitted dose curve at least 0.9, where 1 is the maximum; inconclusive means response in the unintended direction; inactive means score below 0.9.
# What was measured:
# THRA (gene 7067) = THRA (gene 7067) (UniProt P10827); assay: TOX21_TRA_COA_Agonist_Followup_ratio: Tox21 Thyroid Hormone Receptor alpha Agonism through Coactivator Recruitment Follow-Up Assay, Ratio (AID 2283948; active means hit-call score of the fitted dose curve at least 0.9, where 1 is the maximum; inactive means score below 0.9)
# In short: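 Read-out is the 520/495 nm emission ratio (ex 340 nm), scaled between DMSO-only wells as 0% and T3 wells as 100%. It reflects fluorescein-SRC-2 peptide recruitment to GST-TRα LBD detected via terbium anti-GST antibody.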
# THRB (gene 7068) [1] = target: THRB (gene 7068) (UniProt P10828); assay: TOX21_TRB_BLA_Agonist_Followup_ratio: Tox21 Thyroid Hormone Receptor beta Agonism Beta-lactamase (BLA) Follow-Up Assay, Ratio (AID 2283954)
# In short: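 Human TRβ LBD–GAL4 DBD fusion in GeneBLAzer UAS-bla HEK293T cells; 11 concentrations in triplicate, 18 h at 37°C/5% CO2, T3 as agonist control. CCF4-AM substrate 2 h at room temperature; 460:530 nm ratio fitted for gain of signal versus DMSO.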
# THRB (gene 7068) [2] = target: THRB (gene 7068) (UniProt P10828); assay: TOX21_TRB_COA_Agonist_Followup_ratio: Tox21 Thyroid Hormone Receptor beta Agonism through Coactivator Recruitment Follow-Up Assay, Ratio (AID 2283963; active means hit-call score of the fitted dose curve at least 0.9, where 1 is the maximum; inactive means score below 0.9)
# In short: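 GST-TRb LBD 5.0 nM + 0.10% BSA + cpd; add fluorescein-SRC-2 200 nM / Tb anti-GST Ab 2 nM; TR-FRET ex 340, em 520:495; norm DMSO 0%, T3 100%.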
# [3] = target: T1, Thyroid hormone receptor alpha (Rattus norvegicus) + Thyroid hormone receptor beta (Rattus norvegicus) (UniProt P18113+P63059); assay: TOX21_TR_LUC_GH3_Agonist_Followup: Tox21 GH3 Thyroid Hormone Receptor Agonism Luciferase Follow-Up Assay (AID 2283939)
# In short: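 Rat GH3 cells (1,500/well) in serum-free assay medium, treated with 15-point series, 92 uM to 5 nM final, for 24 h at 37C. Luciferase via ONE-Glo luminescence; gain of signal fitted against DMSO, T3 positive control.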
# [4] = CEETOX_H295R_CORTISOL_noMTC: CeeTox H295R High-throughput Steroidogenesis Assay for Cortisol, maximum tolerated concentration (MTC) filtered results only (AID 2283916; active means hit-call score of the fitted dose curve at least 0.9, where 1 is the maximum; inactive means score below 0.9); conditions: actives raise or lower the signal
# In short: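 H295R adrenal cells were pre-stimulated 48 h with 10 uM forskolin, then exposed 48 h to test chemical in 0.1% DMSO. Medium cortisol was measured by MTBE extraction and HPLC-MS/MS; bidirectional fit versus DMSO, concentrations not MTC-filtered.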
# [5] = CEETOX_H295R_CORTIC_noMTC: CeeTox H295R High-throughput Steroidogenesis Assay for Corticosterone (CORTIC), maximum tolerated concentration (MTC) filtered results only (AID 2283917; active means hit-call score of the fitted dose curve at least 0.9, where 1 is the maximum; inactive means score below 0.9); conditions: actives raise or lower the signal
# In short: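 H295R, 10 uM forskolin prestim 48 h → test chem (0.1% DMSO final) 48 h → media MTBE extraction → HPLC-MS/MS corticosterone. Bidirectional fit vs DMSO baseline; no MTT-based MTC filtering.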
# [6] = CEETOX_H295R_DOC_noMTC: CeeTox H295R High-throughput Steroidogenesis Assay for DOC, maximum tolerated concentration (MTC) filtered results only (AID 2283918; active means hit-call score of the fitted dose curve at least 0.9, where 1 is the maximum; inactive means score below 0.9); conditions: actives raise or lower the signal
# In short: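 H295R cells prestimulated 48 h with 10 uM forskolin, then exposed 48 h to test chemical (0.1% DMSO final). Medium 11-deoxycorticosterone extracted with MTBE, quantified by HPLC-MS/MS; bidirectional fit versus DMSO, concentrations not MTC-filtered.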
# PGR (gene 5241) [7] = target: PGR (gene 5241) (UniProt P06401); assay: TOX21_PR_BLA_Followup_Antagonist_ratio: Tox21 HEK293 Progesterone Receptor (PR) Antagonism Beta-lactamase Follow-Up Assay, Ratio (AID 2283934)
# In short: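 HEK293T PR-UAS-bla, 2% CS-FBS; 6 hr plating, then cpd + R5020 (1 nM final), 16 hr 37C/5% CO2. B/G FRET substrate 2 h RT. Ratio ch2/ch1 vs DMSO; CellTiter-Glo viability multiplexed, autofluorescence checked.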
# PGR (gene 5241) [8] = target: PGR (gene 5241) (UniProt P06401); assay: TOX21_PR_LUC_Followup_Antagonist: Tox21 HEK293 Progesterone Receptor (PR) Antagonism Luciferase Follow-Up Assay (AID 2283938);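 further: curve fitted upward as signal gain over DMSO baseline despite antagonist label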
# In short: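 HEK293-PR-A-luc cells were precultured 5 days in medium with 10% charcoal-stripped FBS, seeded 3,000/well, then exposed to compounds in DMSO for 16 h at 37C. Luciferase was read by ONE-Glo luminescence after 30 min at room temperature.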
# [9] = target: T1, Thyroid hormone receptor alpha (Rattus norvegicus) + Thyroid hormone receptor beta (Rattus norvegicus); assay: TOX21_TR_LUC_GH3_Antagonist_Followup: Tox21 GH3 Thyroid Hormone Receptor Antagonism Luciferase Follow-Up Assay (AID 2283942)
# In short: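 Rat pituitary GH3 cells with a TRα/TRβ-driven luciferase reporter, 5 h attachment, then 15 concentrations (92 uM to 5nM final) plus 1.0 nM T3 agonist, 24 h at 37C/5% CO2. ONE-Glo luminescence; signal change fitted against DMSO baseline.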
# [10] = TOX21_TRB_BLA_Antagonist_Followup_viability: Viability Assessment in the Tox21 Thyroid Hormone Receptor beta Antagonism Beta-lactamase (BLA) Follow-Up Assay (AID 2283961)
# In short: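 HEK293T cells stably expressing GAL4-DBD/human TRβ-LBD with UAS-bla reporter, 3,000 cells/well in phenol red-free DMEM, 2% charcoal-stripped FBS. Compounds at 11 concentrations in triplicate, 18 h at 37C/5% CO2; viability by CellTiter-Glo luminescence after 30 min at room temperature.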
# [11] = TOX21_PR_BLA_Followup_Agonist_viability: Viability Assessment in the Tox21 HEK293 Progesterone Receptor (PR) Agonism Beta-lactamase Follow-Up Assay (AID 2283935);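 further: signal loss means lower viability so actives are cytotoxic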
# In short: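 HEK293T PR-UAS-bla, 3,000 cells/well, 2% CS-FBS; 6 hr pre-incubation; cpd in DMSO, 16 hr 37C; LiveBLAzer 2 hr RT, then CellTiter-Glo 30 min RT, luminescence. Decrease = lost viability.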
# [12] = TOX21_PR_LUC_Followup_Antagonist_viability: Viability Assessment in the Tox21 HEK293 Progesterone Receptor (PR) Antagonism Luciferase Follow-Up Assay (AID 2283940)
# In short: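 Multiplexed viability counter-screen: after 5 days in charcoal-stripped-FBS medium, HEK293-PR-A-luc cells are plated, pinned with DMSO-dissolved compounds for 16 h at 37C, and ATP content is quantified luminescently via CellTiter-Glo.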
# [13] = TOX21_PR_LUC_Followup_Agonist_viability: Viability Assessment in the Tox21 HEK293 Progesterone Receptor (PR) Agonism Luciferase Follow-Up Assay (AID 2283941);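 further: loss of signal means cytotoxicity so actives lower viability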
# In short: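 Cells were kept 5 days in charcoal-stripped serum medium before plating HEK293-PR-A-luc at 3,000 cells/well. After 5 h they received DMSO-dissolved compound and incubated 16 h at 37C. Viability was taken from CellTiter-Glo ATP luminescence.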
# [14] = CEETOX_H295R_ESTRADIOL_noMTC: CeeTox H295R High-throughput Steroidogenesis Assay for Estradiol, maximum tolerated concentration (MTC) filtered results only (AID 2283919; active means hit-call score of the fitted dose curve at least 0.9, where 1 is the maximum; inactive means score below 0.9); conditions: actives raise or lower the signal
# In short: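 H295R human adrenal cells pre-stimulated 48 h with 10 uM forskolin, then exposed 48 h to chemical (0.1% DMSO final). Estradiol in medium measured by HPLC-MS/MS after MTBE extraction and dansyl derivatization; bidirectional fit versus DMSO, concentrations not MTT-filtered.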
# [15] = CEETOX_H295R_PROG_noMTC: CeeTox H295R High-throughput Steroidogenesis Assay for Progesterone (PROG), maximum tolerated concentration (MTC) filtered results only (AID 2283920; active means hit-call score of the fitted dose curve at least 0.9, where 1 is the maximum; inactive means score below 0.9); conditions: actives raise or lower the signal
# In short: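 H295R human adrenal cells were prestimulated 48 h with 10 uM forskolin, then exposed 48 h to test chemical (0.1% DMSO final). Progesterone in medium was quantified by HPLC-MS/MS; bidirectional fitting versus DMSO, concentrations not MTC-filtered.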
# [16] = CEETOX_H295R_ESTRONE_noMTC: CeeTox H295R High-throughput Steroidogenesis Assay for Estrone, maximum tolerated concentration (MTC) filtered results only (AID 2283921; active means hit-call score of the fitted dose curve at least 0.9, where 1 is the maximum; inactive means score below 0.9); conditions: actives raise or lower the signal
# In short: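 H295R cells prestimulated 48 h with 10 uM forskolin, then exposed 48 h to chemical in 0.1% DMSO; medium estrone measured by HPLC-MS/MS after MTBE extraction and dansyl derivatization, fitted bidirectionally versus DMSO without MTT-based MTC filtering.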
# PGR (gene 5241) [17] = target: PGR (gene 5241) (UniProt P06401); assay: TOX21_PR_BLA_Followup_Agonist_ratio: Tox21 HEK293 Progesterone Receptor (PR) Agonism Beta-lactamase Follow-Up Assay, Ratio (AID 2283933)
# In short: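 HEK293T PR-UAS-bla, 2% CS-FBS; 6 hr preincubation, cpd/DMSO pinned, 16 hr 37C/5% CO2; LiveBLAzer B/G 2 hr RT; FRET ch2/ch1 ratio, agonist direction vs DMSO. Viability by CellTiter-Glo in same wells.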
# [18] = TOX21_PR_BLA_Followup_Antagonist_viability: Viability Assessment in the Tox21 HEK293 Progesterone Receptor (PR) Antagonism Beta-lactamase Follow-Up Assay (AID 2283936);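 further: hits lower the luminescence signal meaning cytotoxicity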
# In short: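 PR-UAS-bla HEK293T cells (3,000/well, 2% charcoal-stripped FBS) given compound plus R5020 agonist, 16 h at 37C. CellTiter-Glo added after bla read, 30 min at room temperature; luminescence loss indicates cytotoxicity.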
# PGR (gene 5241) [19] = target: PGR (gene 5241) (UniProt P06401); assay: TOX21_PR_LUC_Followup_Agonist: Tox21 HEK293 Progesterone Receptor (PR) Agonism Luciferase Follow-Up Assay (AID 2283937; active means hit-call score of the fitted dose curve at least 0.9, where 1 is the maximum; inactive means score below 0.9)
# In short: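 Cells: HEK293-PR-A-luc, 3,000/well, 10% charcoal-stripped FBS assay medium. Compound added after 5 h; 16 h, 37C, 0% CO2. ONE-Glo luciferase, luminescence. Positive fit vs DMSO.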
# Sequence of THRB (gene 7068) (P10828 whole entry, looked up, the tested form may be a part): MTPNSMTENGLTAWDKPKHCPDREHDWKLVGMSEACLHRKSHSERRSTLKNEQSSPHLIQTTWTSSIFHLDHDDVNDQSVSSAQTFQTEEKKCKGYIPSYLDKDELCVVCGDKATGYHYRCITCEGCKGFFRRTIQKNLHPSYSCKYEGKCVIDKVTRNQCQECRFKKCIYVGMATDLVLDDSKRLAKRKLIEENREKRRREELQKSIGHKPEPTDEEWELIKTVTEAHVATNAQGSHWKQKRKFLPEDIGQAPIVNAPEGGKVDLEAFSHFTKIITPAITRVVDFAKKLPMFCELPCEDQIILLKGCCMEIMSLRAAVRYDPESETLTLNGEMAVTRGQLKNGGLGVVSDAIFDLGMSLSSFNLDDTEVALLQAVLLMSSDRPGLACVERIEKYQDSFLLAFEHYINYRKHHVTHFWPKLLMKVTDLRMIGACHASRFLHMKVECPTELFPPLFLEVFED
# Sequence of PGR (gene 5241) (P06401 whole entry, looked up): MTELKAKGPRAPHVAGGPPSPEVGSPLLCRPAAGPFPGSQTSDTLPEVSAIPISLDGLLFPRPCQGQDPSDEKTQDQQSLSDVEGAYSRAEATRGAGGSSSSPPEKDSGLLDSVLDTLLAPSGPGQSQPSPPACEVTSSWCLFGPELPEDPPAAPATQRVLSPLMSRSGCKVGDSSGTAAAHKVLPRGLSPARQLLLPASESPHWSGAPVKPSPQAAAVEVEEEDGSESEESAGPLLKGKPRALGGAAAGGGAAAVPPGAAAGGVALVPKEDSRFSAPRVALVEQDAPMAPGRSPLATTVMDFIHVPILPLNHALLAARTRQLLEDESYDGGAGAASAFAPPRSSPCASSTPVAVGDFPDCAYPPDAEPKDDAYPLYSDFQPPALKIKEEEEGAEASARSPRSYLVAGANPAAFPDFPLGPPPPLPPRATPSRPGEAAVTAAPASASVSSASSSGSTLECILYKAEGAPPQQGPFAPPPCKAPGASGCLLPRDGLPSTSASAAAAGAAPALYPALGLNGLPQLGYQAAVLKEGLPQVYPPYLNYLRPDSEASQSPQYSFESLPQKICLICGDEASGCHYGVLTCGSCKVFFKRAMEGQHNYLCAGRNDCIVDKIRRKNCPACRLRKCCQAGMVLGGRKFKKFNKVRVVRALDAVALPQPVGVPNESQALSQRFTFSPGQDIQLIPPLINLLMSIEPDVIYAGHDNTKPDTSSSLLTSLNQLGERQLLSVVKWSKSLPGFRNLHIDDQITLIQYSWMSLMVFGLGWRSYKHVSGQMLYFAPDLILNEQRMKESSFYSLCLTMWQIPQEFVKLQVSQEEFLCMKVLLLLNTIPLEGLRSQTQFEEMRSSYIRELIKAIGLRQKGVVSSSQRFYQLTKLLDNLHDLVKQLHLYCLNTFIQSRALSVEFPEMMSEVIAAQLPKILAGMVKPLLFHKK
# Sequence of THRA (gene 7067) (P10827 whole entry, looked up, the tested form may be a part): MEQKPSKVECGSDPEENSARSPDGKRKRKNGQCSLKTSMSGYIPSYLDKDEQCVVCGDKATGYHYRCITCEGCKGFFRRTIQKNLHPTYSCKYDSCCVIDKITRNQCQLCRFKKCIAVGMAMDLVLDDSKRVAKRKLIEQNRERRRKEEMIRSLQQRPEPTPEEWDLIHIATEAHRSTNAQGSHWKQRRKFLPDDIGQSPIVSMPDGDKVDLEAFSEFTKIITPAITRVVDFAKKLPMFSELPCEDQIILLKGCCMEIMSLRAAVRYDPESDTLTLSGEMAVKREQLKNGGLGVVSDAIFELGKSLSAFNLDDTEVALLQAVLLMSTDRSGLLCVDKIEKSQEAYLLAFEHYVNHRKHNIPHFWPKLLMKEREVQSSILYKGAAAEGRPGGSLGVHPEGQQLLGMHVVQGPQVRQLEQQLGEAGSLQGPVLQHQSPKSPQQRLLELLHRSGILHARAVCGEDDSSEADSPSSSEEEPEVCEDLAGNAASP
# T1 sequence (P63059 whole entry, looked up): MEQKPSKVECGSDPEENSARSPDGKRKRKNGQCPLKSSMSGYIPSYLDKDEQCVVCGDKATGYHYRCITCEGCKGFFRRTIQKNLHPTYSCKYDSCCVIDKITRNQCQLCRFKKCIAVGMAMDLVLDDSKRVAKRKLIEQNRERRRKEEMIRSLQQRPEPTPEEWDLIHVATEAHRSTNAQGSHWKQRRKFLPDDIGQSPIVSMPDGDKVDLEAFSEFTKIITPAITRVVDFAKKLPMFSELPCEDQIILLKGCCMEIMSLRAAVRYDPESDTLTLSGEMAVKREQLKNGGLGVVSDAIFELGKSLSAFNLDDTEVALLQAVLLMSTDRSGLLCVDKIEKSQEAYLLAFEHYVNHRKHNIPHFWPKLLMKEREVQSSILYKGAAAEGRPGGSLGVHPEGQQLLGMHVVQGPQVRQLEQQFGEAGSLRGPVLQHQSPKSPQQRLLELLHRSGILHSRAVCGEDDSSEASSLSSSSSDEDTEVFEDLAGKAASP
# T1 sequence (P18113 whole entry, looked up): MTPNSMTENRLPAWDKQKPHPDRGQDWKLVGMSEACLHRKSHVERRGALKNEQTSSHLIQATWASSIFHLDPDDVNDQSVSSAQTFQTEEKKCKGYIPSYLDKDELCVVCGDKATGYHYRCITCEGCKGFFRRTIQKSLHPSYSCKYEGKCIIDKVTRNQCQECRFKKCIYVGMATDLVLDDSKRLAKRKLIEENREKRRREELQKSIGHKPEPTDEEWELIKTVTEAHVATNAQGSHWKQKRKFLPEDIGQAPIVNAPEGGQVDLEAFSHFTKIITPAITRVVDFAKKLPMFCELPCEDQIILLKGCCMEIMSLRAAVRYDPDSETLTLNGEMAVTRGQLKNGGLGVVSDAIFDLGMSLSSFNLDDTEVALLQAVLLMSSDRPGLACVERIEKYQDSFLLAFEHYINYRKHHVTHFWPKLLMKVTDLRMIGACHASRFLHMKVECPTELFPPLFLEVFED
smiles,measurement,setting,value
Cc1cc(NC(=O)C(=O)O)cc(C)c1Oc1ccc(O)c2c1CCC2,AC50,THRA (gene 7067),0.00353 µM (active)
same,AC50,THRB (gene 7068) [1],0.0848 µM (active)
same,AC50,THRB (gene 7068) [2],0.00227 µM (active)
CCCCCCCCCCC,outcome,[3],inactive
same,outcome,THRA (gene 7067),inactive
same,outcome,THRB (gene 7068) [1],inactive
same,outcome,THRB (gene 7068) [2],inactive
O=C(OCCCCCOC(=O)c1ccccc1)c1ccccc1,outcome,[4],inactive
same,outcome,[5],inactive
same,outcome,[6],inactive
O=c1c(O)c(-c2ccc(O)c(O)c2)oc2cc(O)cc(O)c12,outcome,PGR (gene 5241) [7],inactive
same,outcome,PGR (gene 5241) [8],inactive
Nc1nc(N)c2nc(CNc3ccc(C(=O)N[C@@H](CCC(=O)O)C(=O)O)cc3)cnc2n1,outcome,[9],inactive
same,outcome,[10],inactive
C[C@]12C=CC(=O)C=C1CC[C@@H]1[C@@H]2C(=O)C[C@@]2(C)[C@H]1CC[C@]2(O)C(=O)CO,outcome,PGR (gene 5241) [7],inactive
same,outcome,[11],inactive
same,outcome,PGR (gene 5241) [8],inactive
same,outcome,[12],inactive
same,outcome,[13],inactive
Cc1oc(-c2ccccc2)nc1CCOc1cccc2c1ccn2CCC(=O)O,outcome,[4],inactive
same,outcome,[5],inactive
same,AC50,[6],6.44 µM (active)
same,outcome,[14],inactive
same,AC50,[15],12.9 µM (active)
same,outcome,[16],inactive
CCOc1ccc2c(c1)C(C)=CC(C)(C)N2,outcome,PGR (gene 5241) [17],inactive
same,outcome,PGR (gene 5241) [7],inactive
same,outcome,[11],inactive
same,outcome,[18],inactive
same,outcome,PGR (gene 5241) [19],inactive
same,outcome,PGR (gene 5241) [8],inactive
same,outcome,[13],inactive
Oc1ccc2ccccc2c1N=Nc1ccccc1,outcome,PGR (gene 5241) [7],inactive
same,outcome,[11],inactive
same,outcome,[18],inactive
same,outcome,[12],inactive
C=CCOC(=O)c1ccccc1C(=O)OCC=C,outcome,[15],inactive
Oc1ccc2c(c1)OC[C@@H](N1CCC(O)(c3ccc(F)cc3)CC1)[C@H]2O,outcome,PGR (gene 5241) [7],inactive
same,outcome,[11],inactive
same,outcome,[18],inactive
same,outcome,PGR (gene 5241) [8],inactive
same,outcome,[12],inactive
same,outcome,[13],inactive
CCc1c(C(=O)NN2CCCCC2)nn(-c2ccc(Cl)cc2Cl)c1-c1ccc(Br)cc1,outcome,PGR (gene 5241) [17],inactive
same,AC50,PGR (gene 5241) [7],25.5 µM (active)
same,outcome,[11],inactive
same,outcome,[18],inactive
same,outcome,PGR (gene 5241) [19],inactive
same,outcome,PGR (gene 5241) [8],inactive
same,outcome,[12],inactive
